# Source: PubChem (several laboratories)
# Most compounds without a hit are left out; they make up all but 2.4% or so of the library.
# Cardiac RTF inh: cardiac RTF calcium desensitization; IANBD-labeled cardiac RTF, Ca2+ fluorescence; 0.12% of 340,000 active; inhibition, % at 7.15 µM;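 active means inhibition above the mean inhibition of all tested compounds plus 3 SD, cut at about 17% in these data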;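 further: assay run at fixed EC70 calcium of 1.6 mM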
# CRFR2-BP antag: CRF-BP/CRF-R2 complex antagonism; inhibition, % at 11.8 µM; 0.59% of 350,000 active; HEK293 CRF-R2/CRF-BP, CRF-induced calcium fluorescence;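 active means inhibition of the ligand-induced calcium signal above about 50% at the single tested concentration, limit read from the data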
# cardiac RTF act: cardiac RTF calcium sensitization; P19429+P45379; IANBD-labeled TnC RTF fluorescence at EC20 calcium; 0% EC20 calcium, 100% full calcium; activation, % at 7.2 µM; 0.24% of 340,000 active;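 active means activation above the mean over all tested compounds plus 3 SD, cut at about 30% in these data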;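 further: rise in fluorescence read as greater calcium sensitivity of cardiac thin filaments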
# ANO1 activ: activates or potentiates the mouse TMEM16A chloride channel. Q8BHY3. HEK293 TMEM16A/YFP-H148Q/I152L, iodide quench fluorescence; active compounds read low. B-score at 10 µM. 0.3% of 340,000 active;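 active means fluorescence-ratio B-score plate-corrected deviation score at least 3 library SD below zero, with starting fluorescence score within 5 deviations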;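 further: channel opened by trigger with iodide after compound preincubation; score built on the fluorescence ratio of max minus min over baseline; more negative score means more quench and so TMEM16A activation or potentiation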
# CRFR2-BP ag: CRF-BP/CRF-R2 complex agonism. HEK293 CRF-R2/CRF-BP, calcium dye fluorescence (FLIPR); percent of saturating CRF peptide response. activation, % at 13.2 µM. 0.46% of 350,000 active;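 active means activation of at least 50%, plus an integration ratio under a set limit after plate pattern correction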
# TMEM16A inh: mouse TMEM16A channel inhibition, primary screen | Q8BHY3 | HEK293 TMEM16A/YFP iodide influx fluorescence, ionomycin | normalized B-score (activity score, 25-100; higher = stronger inhibition) at 10 µM | 1.2% of 310,000 active | AID 588511;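 active means ratio plate-corrected score three or more library SD toward inhibition, starting fluorescence score within five deviations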;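 further: score derived from kinetic fluorescence span divided by baseline fluorescence per well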
# A number is an active result; n = inactive; x = no result given.
SMILES,Cardiac RTF inh,CRFR2-BP antag,cardiac RTF act,ANO1 activ,CRFR2-BP ag,TMEM16A inh
CC(=O)N1CCc2cc(S(=O)(=O)Nc3cccc(C(F)(F)F)c3)ccc21,n,n,n,n,n,25
CCNC(=O)CN1c2cccc3cccc(c23)S1(=O)=O,n,n,n,n,n,n
Cc1ccc(S(=O)(=O)N2c3ccccc3OCC2c2ccccc2)cc1 (stereo not drawn),n,50,n,n,n,n
Cn1ncc([N+](=O)[O-])c1C(=O)Nc1ccc(-c2ccccc2)cc1,n,n,n,n,n,n
Cc1ccc(S(=O)(=O)N2CCOCC2)cc1NC(=O)COC(=O)c1cc(=O)c2ccccc2o1,n,n,n,n,n,n
C/C(=N\Nc1cc(C)nc(-c2ccccc2O)n1)c1ccccc1,n,n,n,n,n,n
COc1ccc(CC(=O)NNC(=O)CSc2ccc(C)cc2)cc1,n,n,n,-7.1,n,n
O=c1[nH]nc(N=Nc2c(O)[nH]c3ccc(F)cc23)c(=O)[nH]1,n,n,n,n,n,x
CCCn1c(C)cc(/C=C(\C#N)C(=O)OCC(=O)N(CC)c2c(N)n(Cc3ccccc3)c(=O)[nH]c2=O)c1C,n,n,n,n,n,x
CCS(=O)(=O)c1nc(S(=O)(=O)c2ccc(C)cc2)c(NCCCN(C)C)s1,n,n,n,n,n,n
COc1ccc(CC(NC(C)=O)C(=O)NC2CCN(c3nc(C)cc(C)c3C#N)CC2)c(OC)c1 (stereo not drawn),n,n,n,n,n,n
CCC(=O)Nc1ccc(NC(=O)c2oc3ccccc3c2C)cc1,n,98,n,n,n,n
CCc1nnc(NC(=O)c2ccc(Cl)c(S(=O)(=O)N3CCc4ccccc43)c2)s1,n,n,n,n,n,100
Cc1ccc(N=Nc2c(O)[nH]c3ccc(F)cc23)cc1,n,n,75,n,n,n
CCCCC1OC23CCCCC2C(C#N)(C#N)C1(C#N)C(=N)O3 (stereo not drawn),n,n,46,n,n,n
Cn1cc(C=O)c2ccccc21,n,n,n,n,n,n
CC(=O)c1ccc(NC(=O)CN2c3cccc4cccc(c34)S2(=O)=O)cc1,n,n,n,-4.7,n,x
COc1cc(NC(=S)NCc2ccco2)cc(OC)c1,n,96,n,n,n,n
COC(=O)c1ccccc1NC(=O)CSc1nc(C)cc(C)n1,n,n,n,n,n,n
Cc1ccc(S(=O)(=O)Nc2cc(C(F)(F)F)ccc2N2CCOCC2)c(C)c1,n,n,n,-14.1,n,n
N#Cc1ccc(CN2CCN(c3ccc(S(=O)(=O)N4CCCC4)cn3)CC2)cc1,n,n,n,n,n,x
O=C(CCN1C(=O)/C(=C/c2ccco2)SC1=S)Nc1ccc(C(=O)O)c(O)c1,n,n,n,n,n,n
COc1cccc(NC(=O)COc2ccc(Br)c(C)c2)c1,n,n,n,n,n,n
O=C(NCCN1CCCCC1)Nc1cccc(F)c1,n,n,n,n,n,n
CCOC(=O)C(CCCCCCC(NC(C)=O)(C(=O)OCC)C(=O)OCC)(NC(C)=O)C(=O)OCC,n,n,83,n,n,n
SMILES,Cardiac RTF inh,CRFR2-BP antag,cardiac RTF act,ANO1 activ,CRFR2-BP ag,TMEM16A inh
COc1ccccc1CNC(=O)[C@H](C)NC(=O)C1CCN(C(=O)[C@@H](N)C(C)C)CC1,n,n,n,n,n,n
COc1ccc(CNC(=O)c2cc(C)nc3ccccc23)cc1OC,n,n,n,-5.6,n,n
Cc1cccc(N2CCN(C(=O)c3ccc4c(c3)OCCO4)CC2C)c1 (stereo not drawn),n,n,n,n,n,n
O=Cc1c(N2CCN(CCO)CC2)nc2ccccn2c1=O,n,n,n,n,128.1,n
COc1cccc(CN2CCC(Oc3ccc(C(=O)NCc4ccccn4)cc3)CC2)c1O,n,107.4,n,n,n,x
COc1cccc(CNn2cnnc2)c1OCc1ccc(F)cc1,n,n,n,n,n,100
CCOc1ccc(NC(=O)C2CCN(S(=O)(=O)c3ccc4c(c3)NC(=O)C(C)S4)CC2)cc1 (stereo not drawn),n,n,n,n,n,n
COC(=O)c1sc(NC(=S)NC(=O)c2cccc(Br)c2)nc1C,n,n,n,n,60,n
Cc1c(Cl)ccc2c1NC(=O)C21NC(CCC(N)=O)[C@H]2C(=O)N(c3ccc(Cl)cc3)C(=O)[C@H]21 (stereo partly drawn),n,50,n,n,n,n
CN(C(=O)c1ccc(S(=O)(=O)N2CCCC2)cc1)C1CCS(=O)(=O)C1 (stereo not drawn),n,n,n,n,n,n
O=C(CSCC(=O)N1CCCCC1)Nc1nc(-c2cccs2)cs1,n,n,n,n,n,25
CCOC(=O)Cn1c(=O)c2c(nc3n2CCCCN3c2ccc(C)cc2)n(C)c1=O,n,n,n,n,n,n
CCS(=O)(=O)Nc1cccc(C2=NN(S(C)(=O)=O)C(c3ccccc3)C2)c1 (stereo not drawn),n,n,n,-9.7,n,n
CC(Oc1ccc(C(C)(C)C)cc1)c1ccnc2nc(/N=C/N(C)C)nn12 (stereo not drawn),n,n,n,n,n,25
CCOc1cc(N2CCOCC2)c(OCC)cc1NC(=O)c1cc(S(=O)(=O)N2CCOCC2)ccc1F,n,n,n,n,n,x
Cc1cc(C(F)(F)F)n(-c2nc(C(=O)N/N=C/c3ccc(F)cc3)cs2)n1,n,71,n,n,n,n
Cc1cccc(-c2noc(C(C)NC(=O)c3ccco3)n2)c1 (stereo not drawn),n,108,n,n,n,n
CC1(C)CC[C@]2(C(=O)n3ccnc3)CC[C@]3(C)[C@H](C(=O)C=C4[C@@]5(C)C=C(C#N)C(=O)C(C)(C)[C@@H]5CC[C@]43C)[C@@H]2C1,n,n,n,-15,122,x
CN(CC(=O)Nc1ccccc1Cl)C(=O)COC(=O)c1ccc([N+](=O)[O-])cc1Cl,n,n,n,n,n,n
O=c1ccc(Cl)cn1Cc1ccccc1F,n,n,n,n,n,n
CC(=O)c1cnc2nc(SCc3ccc(Cl)cc3)nn2c1C,n,n,n,n,n,n
CCCOc1ccc(-c2nn(-c3ccccc3)cc2/C=C2\SC(=S)N(C3CCS(=O)(=O)C3)C2=O)cc1 (stereo not drawn),n,n,n,n,n,n
CCCc1cc(=O)oc2cc(OCC(=O)NC3CC(C)(C)NC(C)(C)C3)ccc12,n,n,n,n,n,n
COc1ccc2nc3ccccc3[n+]([O-])c2c1,n,n,n,-10.4,58.3,x
COc1ccc(CC(=O)Nc2cccc(-c3nnc(-c4ccc(C)cc4)o3)c2)cc1OC,n,n,n,n,n,25
CCOC(=O)c1ccc(NC(=O)c2ccc(C)c(S(=O)(=O)N3CCOCC3)c2)cc1,n,n,n,n,n,n
